This is an account of results in PubChem BioAssay.

Assay [1] deals with Wnt5a (protein binding on small-molecule microarray). Kind of assay: Wnt5a binders on small-molecule microarray, primary screen, biophysical, 635/667 nm fluorescence (AID 1142).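 Note: fluorescence read at 667 nm with signal to noise per printed feature.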 Conditions: 635 nm fluorescence, higher = more signal.
A short description of assay [2]: cell viability in Huh7 cells, primary screen, cytotoxicity control for HCV replication inhibitor project, CellTiter-Glo luminescence, basal, 48 h (AID 1143).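 Note: Huh7 hepatoma cells carrying a hepatitis C replication reporter with no stimulus; test concentration not given here.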 Conditions: Huh7 HCV replicon, higher = more signal, called active from +8 up or from −8 down.
The nature of assay [3]: P. aeruginosa biofilm formation inhibitors, primary screen, PAO1 strain, BacTiter-Glo luminescence, LB-PBS (AID 1144). Conditions: 12 h, higher = more signal.
Assay [4] in a line: CREB reporter modulators without forskolin, primary screen, cell-based, PC12, CRE-LacZ reporter, unstimulated (AID 1145). The following applies: no forskolin, luminescence, 4.5 h, higher = more signal, called active from +8 up or from −8 down.
Assay [5] can be described thus: CREB reporter modulators under forskolin, primary screen, cell-based, PC12, CRE-LacZ reporter, forskolin-stimulated (AID 1146).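 Note: PC12 cells with 6xCRE LacZ reporter stimulated by forskolin 10 µM; beta-galactosidase reporter signal reflecting CREB driven transcription.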 The following applies: luminescence, 4.5 h, higher = more signal, called active from +8 up or from −8 down.
Assay [6] concerns the target Streptavidin (Streptomyces avidinii) (UniProt P22629). Put plainly: streptavidin binders on small-molecule microarray, primary screen, artefact control for SMM compound annotation, biophysical, 635/667 nm fluorescence (AID 1147).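 Note: signal reflects streptavidin binding to arrayed compounds as a control protein.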 Conditions: streptavidin binding, higher = more signal.
Assay [7] in a line: small-molecule binders of probe aInhba, primary screen, biochemical, small-molecule microarray, 635/667 nm fluorescence (AID 1148).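 Note: score merges 667nm spot fluorescence with signal-to-noise for antibody binding to printed compounds.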 The following applies: higher = more signal.
Assay [8] has as its target Torsin-1A (Homo sapiens) (UniProt O14656). Kind of assay: torsin A binders from cell lysate, primary screen, small-molecule microarray, wild-type, 635/667 nm (AID 1149). The following applies: COS7 hTOR1A-WT lysate, 635 nm fluorescence, higher = more signal.
For assay [9] the target is unchanged. Kind of assay: small-molecule binders of mutant TOR1A in lysate, primary screen, cell lysate, small-molecule microarray, COS7 lysate, 635/667 nm fluorescence (AID 1150).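 Note: score pools 667 nm emission and signal to noise measuring lysate protein binding.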 The following applies: COS7 hTOR1A mutant lysate, 635 nm fluorescence, higher = more signal.
Assay [10] relates to Sonic hedgehog protein (Shh). Kind of assay: small-molecule binders of Shh protein, primary screen, biochemical, small-molecule microarray, 635/667 nm fluorescence (AID 1151).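 Note: Shh protein binding to compounds spotted on small-molecule microarray slides; score combines spot fluorescence intensity with signal-to-noise across triplicate slides.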 The following applies: small-molecule microarray binding, 635 nm fluorescence; higher = more signal.
Assay [11] can be described thus: E. coli DRC41 culture turbidity changes, primary screen, E. coli filamentation inducer project, strain DRC41, OD650, 48 h (AID 1152).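 Note: E. coli MC1000 strain DRC41 lacking acrAB efflux pump and sulA.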 Conditions: E. coli DRC41 (acrAB sulA), higher = more signal, called active from +8 up or from −8 down.
Assay [12] is described as follows: small-molecule binders of probe aLefty1, primary screen, biochemical, small-molecule microarray, 635/667 nm fluorescence (AID 1153).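 Note: score merges spot fluorescence with signal-to-noise ratio from the scanned slide images.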 Conditions: higher = more signal.
Assay [13] can be described thus: PSAC antagonists in infected red cells, primary screen, cell-based, P. falciparum Indochina, OD700, 1 h (AID 1154). Conditions: P. falciparum Indochina infected RBC osmotic lysis, higher = more signal, called active from +8 up or from −8 down.
Assay [14] can be described thus: PSAC antagonists in infected red cells, primary screen, cell-based, P. falciparum Indochina, OD700, 2 h (AID 1155).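 Note: lysis reports solute entry through the parasite surface anion channel PSAC; channel blockers reduce lysis of infected cells.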 The following applies: P. falciparum Indochina infected erythrocytes, osmotic lysis OD700; higher = more signal, called active from +8 up or from −8 down.
Assay [15] is described as follows: osmotic lysis modulators in infected erythrocytes, primary screen, PSAC antagonist project, cell-based, P. falciparum Indochina, OD700, 3 h (AID 1156). Conditions: higher = more signal, called active from +8 up or from −8 down.
The nature of assay [16]: PSAC antagonists in infected red cells, primary screen, cell-based, P. falciparum Indochina, OD700, 18 h (AID 1157). Conditions: P. falciparum Indochina infected erythrocytes, osmotic lysis OD700, 18 h; higher = more signal, called active from +8 up or from −8 down.
The nature of assay [17]: modulators of S6 phosphorylation in cells, primary screen, cell-based, A549, cytoblot, luminescence, serum-stimulated (AID 1158).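 Note: serum-stimulated A549 lung adenocarcinoma cells; signal is phosphorylated S6 detected by cytoblot immunostaining with HRP secondary.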 Conditions: A549 phospho-S6 cytoblot, 5 h, higher = more signal.
For assay [18], the target named is NADPH oxidase 2 (Homo sapiens) (UniProt P04839). Put plainly: NOX2-dependent H2O2 signal modulators, primary screen, NOX inhibitor project, cell-based, HEK293-NOX2, PMA-stimulated, Amplex Red fluorescence (AID 1159). Note: test concentration not given here. Conditions: 45 min, higher = more signal, called active from +8 up or from −8 down.
Assay [19] concerns the target NADPH oxidase 4 (Homo sapiens) (UniProt Q9NPH5). Put plainly: NOX4-dependent H2O2 signal modulators, primary screen, NOX inhibitor project, cell-based, HEK293-NOX4, tetracycline-induced, Amplex Red fluorescence (AID 1160). Conditions: 45 min, higher = more signal, called active from +8 up or from −8 down.
For assay [20], the target named is NADPH oxidase 5 (Homo sapiens) (UniProt Q96PH1). Put plainly: NOX5-dependent H2O2 signal modulators, primary screen, NOX inhibitor project, cell-based, HEK293-NOX5, Amplex Red fluorescence (AID 1161). The following applies: HEK293-NOX5, ionomycin, 45 min, higher = more signal.

The source made the active and inactive calls. Unless noted, the rule behind the calls is not given here.

Sequence of NADPH oxidase 4 (Homo sapiens) (Q9NPH5 whole entry, looked up): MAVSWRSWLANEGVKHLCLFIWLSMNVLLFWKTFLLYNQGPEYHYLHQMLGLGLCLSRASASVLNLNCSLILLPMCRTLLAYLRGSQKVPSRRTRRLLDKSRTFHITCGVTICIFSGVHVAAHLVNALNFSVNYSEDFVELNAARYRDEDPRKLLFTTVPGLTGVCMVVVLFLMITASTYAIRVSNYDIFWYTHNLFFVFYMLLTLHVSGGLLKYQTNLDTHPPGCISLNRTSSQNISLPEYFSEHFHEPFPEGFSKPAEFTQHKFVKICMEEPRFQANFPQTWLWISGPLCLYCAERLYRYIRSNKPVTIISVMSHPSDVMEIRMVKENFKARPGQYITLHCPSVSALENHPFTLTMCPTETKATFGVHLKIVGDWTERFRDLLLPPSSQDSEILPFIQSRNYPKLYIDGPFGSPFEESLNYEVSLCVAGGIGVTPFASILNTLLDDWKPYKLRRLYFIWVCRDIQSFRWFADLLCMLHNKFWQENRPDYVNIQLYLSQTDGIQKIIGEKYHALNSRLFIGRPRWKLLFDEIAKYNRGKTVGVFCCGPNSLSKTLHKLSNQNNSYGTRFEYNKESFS
Sequence of NADPH oxidase 5 (Homo sapiens) (Q96PH1 whole entry, looked up): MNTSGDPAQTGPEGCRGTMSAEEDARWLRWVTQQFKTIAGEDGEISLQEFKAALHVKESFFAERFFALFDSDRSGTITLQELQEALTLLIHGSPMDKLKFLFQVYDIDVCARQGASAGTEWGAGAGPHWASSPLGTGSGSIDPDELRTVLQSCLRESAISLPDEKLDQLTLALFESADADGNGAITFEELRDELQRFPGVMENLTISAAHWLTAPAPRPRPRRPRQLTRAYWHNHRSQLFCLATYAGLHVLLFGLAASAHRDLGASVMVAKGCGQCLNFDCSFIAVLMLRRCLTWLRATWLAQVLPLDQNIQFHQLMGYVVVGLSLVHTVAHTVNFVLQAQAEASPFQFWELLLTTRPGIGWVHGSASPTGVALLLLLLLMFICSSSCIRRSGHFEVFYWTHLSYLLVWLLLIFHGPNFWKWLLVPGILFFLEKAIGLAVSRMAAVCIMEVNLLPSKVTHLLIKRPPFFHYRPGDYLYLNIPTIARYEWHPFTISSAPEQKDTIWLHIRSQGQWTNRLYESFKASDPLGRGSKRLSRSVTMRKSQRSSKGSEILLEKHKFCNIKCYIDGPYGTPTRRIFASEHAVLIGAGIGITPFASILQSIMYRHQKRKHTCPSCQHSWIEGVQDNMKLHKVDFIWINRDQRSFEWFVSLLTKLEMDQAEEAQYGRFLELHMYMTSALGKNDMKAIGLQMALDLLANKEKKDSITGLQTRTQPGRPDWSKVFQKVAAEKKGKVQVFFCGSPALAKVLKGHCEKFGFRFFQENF
Sequence of Torsin-1A (Homo sapiens) (O14656 whole entry, looked up): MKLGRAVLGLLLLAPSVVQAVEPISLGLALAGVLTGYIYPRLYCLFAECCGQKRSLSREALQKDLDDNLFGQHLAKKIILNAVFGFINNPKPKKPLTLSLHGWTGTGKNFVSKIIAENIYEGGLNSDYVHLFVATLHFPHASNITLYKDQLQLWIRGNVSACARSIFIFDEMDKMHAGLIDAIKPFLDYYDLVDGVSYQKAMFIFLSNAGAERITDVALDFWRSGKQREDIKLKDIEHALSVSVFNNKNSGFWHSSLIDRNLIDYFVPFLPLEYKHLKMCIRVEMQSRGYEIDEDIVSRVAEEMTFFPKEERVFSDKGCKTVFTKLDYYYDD
Sequence of NADPH oxidase 2 (Homo sapiens) (P04839 whole entry, looked up): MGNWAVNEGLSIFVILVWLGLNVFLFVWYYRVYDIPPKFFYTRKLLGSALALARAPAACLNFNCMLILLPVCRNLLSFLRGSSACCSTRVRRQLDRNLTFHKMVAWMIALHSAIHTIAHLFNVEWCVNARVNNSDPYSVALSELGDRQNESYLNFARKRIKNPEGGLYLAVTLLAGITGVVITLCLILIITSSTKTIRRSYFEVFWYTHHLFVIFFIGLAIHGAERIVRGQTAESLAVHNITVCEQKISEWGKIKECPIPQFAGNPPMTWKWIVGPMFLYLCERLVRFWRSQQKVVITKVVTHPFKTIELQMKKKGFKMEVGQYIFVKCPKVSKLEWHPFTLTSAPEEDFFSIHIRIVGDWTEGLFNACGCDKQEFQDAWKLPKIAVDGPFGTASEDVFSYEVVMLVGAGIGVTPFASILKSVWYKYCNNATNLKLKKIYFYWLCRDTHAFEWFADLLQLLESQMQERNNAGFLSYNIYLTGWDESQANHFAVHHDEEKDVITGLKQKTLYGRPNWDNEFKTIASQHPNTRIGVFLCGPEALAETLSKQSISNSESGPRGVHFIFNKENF
Sequence of Streptavidin (Streptomyces avidinii) (P22629 whole entry, looked up): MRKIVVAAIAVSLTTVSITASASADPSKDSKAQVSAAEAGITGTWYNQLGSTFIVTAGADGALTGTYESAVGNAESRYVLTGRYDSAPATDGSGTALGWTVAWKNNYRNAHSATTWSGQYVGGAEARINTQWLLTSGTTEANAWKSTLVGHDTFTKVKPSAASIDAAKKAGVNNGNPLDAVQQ

`COC(=O)[C@@]1(Cc2ccc(OC)cc2)[C@H]2c3cc(C(=O)N4CCCC4)n(Cc4c(CO)[nH]cc(C)c4=O)c3C[C@H]2CN1C(=O)c1ccccc1`: the composite z-score is 0.702 in assay [1]; 1.51 in assay [6]; 0.0569 in assay [7]; 0.272 with Torsin-1A (Homo sapiens) [8]; 1.25 with Torsin-1A (Homo sapiens) [9]; -0.65 in assay [10]. For the same compound, the composite z-score in assay [12] was determined as 0.213. For the same compound, the z-score in assay [2] was -1.1 (inactive); in [3], -0.101 (inactive); in assay [4] it was 0.37 (inactive); in assay [5], 1.41 (inactive); in assay [11], -0.552 (inactive); in [13], 0.843 (inactive). Further, the z-score in assay [14] is -0.163 (inactive); in assay [15], 0.455 (inactive); in assay [16] it was -1.46 (inactive); in assay [17] it was 2.57; in assay [18], 0.753 (inactive); in assay [19], 0.386 (inactive). Also, in assay [20], the z-score was -4.96.
On to `CC1CC/C=C\[C@H]2OC34C=CCN(c5ccc(Cl)cc5)C(=O)[C@H]3N(CCCCCCO)C(=O)[C@]4(C)C2C(=O)O1` (stereo not given in full), for which the composite z-score in [1] was -0.765; in [6] it was -0.963; in [7] it was -0.239; with Torsin-1A (Homo sapiens) [8], -2.03; with Torsin-1A (Homo sapiens) [9], -1.7; in [10] it was -0.12. This compound also gave a composite z-score in assay [12] of 0.0999. Also, the z-score in [2] is 0.641 (inactive); in [3], 0.306 (inactive); in assay [4] it was 1 (inactive); in assay [5] it was -0.446 (inactive); in assay [11], 0.348 (inactive); in assay [13], -0.108 (inactive). Moreover, the z-score is -0.36 (inactive) in [14]; -0.0544 (inactive) in [15]; 0.0625 (inactive) in assay [16]; -0.11 in assay [17]; 1.37 (inactive) in [18]; 0.37 (inactive) in assay [19]. In assay [20], this compound gave a z-score of 1.98.
Regarding `COc1ccc([Si](C)(C)[C@H]2[C@H](CC(=O)N3CCC[C@H]3CO)O[C@@]3(C(=O)N(Cc4ccc(N5CCCCC5=O)cc4)c4ccccc43)[C@@H]2C)cc1`, the composite z-score is 0.567 in assay [1]; -0.0147 in assay [6]; 0.426 in assay [7]; 0.13 in the assay with Torsin-1A (Homo sapiens) [8]; 0.608 with Torsin-1A (Homo sapiens) [9]; 2.17 in assay [10]. Also, in assay [12], the composite z-score worked out at 0.44. Further, the z-score in [2] is -3.13 (inactive); in assay [3], -0.53 (inactive); in [4] it was -0.258 (inactive); in [5], 0.44 (inactive); in assay [11], 1.5 (inactive); in assay [13], 7.73 (inactive). Also, the z-score was 1.66 (inactive) in assay [14]; 2.12 (inactive) in assay [15]; 1.02 (inactive) in [16]; 0.287 in assay [17]; 1.52 (inactive) in assay [18]; 1.03 (inactive) in assay [19]. Further, the z-score in assay [20] was determined as 2.69.
As for `[N-]=[N+]=Nc1ccccc1[C@@H]1OC(c2ccc(OCCCO)cc2)=N[C@]1(Cc1ccccc1)C(=O)NCCN1CCOCC1`, the composite z-score was 0.458 in assay [1]; 1.29 in assay [6]; 0.347 in assay [7]; 0.612 in the assay with Torsin-1A (Homo sapiens) [8]; 1.25 in the assay with Torsin-1A (Homo sapiens) [9]; -0.368 in assay [10]. Besides, the composite z-score in [12] worked out at 0.142. Moreover, the z-score in [2] is -5.28 (inactive); in [3], -0.528 (inactive); in [4] it was 0.4 (inactive); in assay [5], -1.37 (inactive); in assay [11] it was 0.146 (inactive); in [13] it was 30.2 (active). The z-score is 26.5 (active) in [14]; 3.9 (inactive) in [15]; 1.92 (inactive) in assay [16]; 1.39 in assay [17]; -3.29 (inactive) in assay [18]; -1.23 (inactive) in [19]. The z-score in assay [20] was -2.13.
Take `Cc1ccc(S[C@]2(C(=O)NC(C)C)CC(=O)N(C3CCCCC3)[C@@H]2c2ccc(CO)cc2I)cc1`: the composite z-score is 0.0335 in assay [1]; 1.46 in assay [6]; -0.0589 in [7]; 1.21 with Torsin-1A (Homo sapiens) [8]; 2.76 in the assay with Torsin-1A (Homo sapiens) [9]; 1.95 in [10]. This compound displayed a composite z-score in assay [12] of -0.0564. Further, the z-score was -3.94 (inactive) in assay [2]; -1.17 (inactive) in assay [3]; -0.608 (inactive) in assay [4]; 0.74 (inactive) in assay [5]; 0.497 (inactive) in [11]; 6.28 (inactive) in [13]. The z-score was 1.47 (inactive) in assay [14]; 1.18 (inactive) in assay [15]; 0.916 (inactive) in [16]; -0.052 in assay [17]; 0.877 (inactive) in assay [18]; 0.292 (inactive) in [19]. The z-score in assay [20] was determined as 1.89.
